{"source": "PubChem BioAssay AID1259343", "about": "(VanderVen Lab, College of Veterinary Medicine, Cornell …, 2017)", "note": "The whole screen tested about 6,200 compounds, of which about 2,900 (47%) were called active. Rule as the data show it: active = inhibition above about 50%; inactive = the rest. So high a share suggests a set chosen from earlier hits. The list shows a part of the results."}
{"test": "Mycobacterium tuberculosis growth inhibition, primary screen (AID 1259343)", "settings": "inhibition: at 10 µM, stronger effect = higher value; outcome: 10 uM"}
{"smiles": "Cn1ccnc1-c1nccn1Cc1ccc(CN2CCCC2)cc1", "inhibition": "-4.25% (inactive)"}
{"smiles": "CC1CN(C(=O)c2ccc(NC(=O)C3CC3)cc2)c2ccccc2O1", "note": "(stereo unspecified)", "inhibition": "87.7% (active)"}
{"smiles": "Cc1nc(NCc2ccco2)c2c3c(sc2n1)CCCC3", "inhibition": "59.1% (active)"}
{"smiles": "O=C(Nc1ccccc1OCCCc1ccccc1)c1ccccn1", "inhibition": "22.6% (inactive)"}
{"smiles": "COC(=O)c1ccc(COc2ccc(C3C4=C(Nc5nnnn53)C(C(C)(C)C)CCC4)cc2)cc1", "note": "(stereo unspecified)", "inhibition": "88.6% (active)"}
{"smiles": "CC(NC(=O)c1ccc2ncsc2c1)C1CC2CCC1C2", "note": "(stereo unspecified)", "inhibition": "5.4% (inactive)"}
{"smiles": "Cc1cccc(/C=C/c2nc(-c3cc(C(=O)O)co3)cs2)c1", "inhibition": "42.9% (inactive)"}
{"smiles": "Clc1ccc(C(c2ccc(Cl)cc2)N2CCNCC2)cc1", "inhibition": "42.8% (inactive)"}
{"smiles": "CCCc1cc(=O)[nH]c(-n2nc(C)cc2NC(=O)c2ccc3ccccc3c2)n1", "inhibition": "102% (active)"}
{"smiles": "CCOc1ccc2nc(CN3CCN(CC=C(C)C)C(CCO)C3)ccc2c1", "note": "(stereo unspecified)", "inhibition": "inactive"}
{"smiles": "COc1ccc(CNS(=O)(=O)c2ccc3c(c2)CCCC3)cc1", "inhibition": "-18% (inactive)"}
{"smiles": "O=C(COC(=O)c1ccco1)Nc1ccc2ccccc2c1", "inhibition": "39.6% (inactive)"}
{"smiles": "Clc1ccc2c(c1)C(N1CCNCC1)=Nc1ccccc1O2", "inhibition": "81.5% (active)"}
{"smiles": "CC(=O)Nc1ccc(OC/C=C/c2ccccc2)cc1", "inhibition": "87.3% (active)"}
{"smiles": "O=c1oc(-c2ccc([N+](=O)[O-])cc2Cl)nc2cc(Cl)ccc12", "inhibition": "28.8% (inactive)"}
{"smiles": "CC(Cc1ccccc1F)NCc1noc(-c2ccc3c(c2)OCO3)n1", "note": "(stereo unspecified)", "inhibition": "59.5% (active)"}
{"smiles": "COC(=O)c1ccc(OCCCCOc2ccccc2OC)cc1", "inhibition": "80.9% (active)"}
{"smiles": "COc1ccc(C=C2SC(=S)NC2=O)cc1F", "inhibition": "86.7% (active)"}
{"smiles": "Cc1ccc(SCCCCN2C(=O)NC(C)(C)C2=O)cc1", "inhibition": "-48.6% (inactive)"}
{"smiles": "c1ccc2oc(COc3ccc4c(C5CC5)noc4n3)cc2c1", "inhibition": "81.1% (active)"}
{"smiles": "O=C(COc1ccc(F)cc1)N1CCOC(COCc2c(Cl)cccc2Cl)C1", "note": "(stereo unspecified)", "inhibition": "34% (inactive)"}
{"smiles": "COc1ccc(-c2ccc(C(=O)N3CCC(C(N)=O)C3)c(F)c2)cc1", "note": "(stereo unspecified)", "inhibition": "69.6% (active)"}
{"smiles": "Oc1ccc2ccccc2c1C=NNc1nnc(-c2ncc[nH]2)c2ccccc12", "inhibition": "99% (active)"}
{"smiles": "O=C(NCCNc1cccc(C(F)(F)F)n1)c1ccc(O)cc1", "inhibition": "73.2% (active)"}
{"smiles": "Brc1ccc2nc(NCc3ccccn3)nc(-c3ccccc3)c2c1", "inhibition": "1.6% (inactive)"}
{"smiles": "O=C(O)c1cc2cc(Cl)ccc2[nH]1", "inhibition": "56.1% (active)"}
{"smiles": "O=C(Nc1nc2c(s1)CCN(Cc1ccccc1)C2)c1cccc(F)c1", "inhibition": "21.5% (inactive)"}
{"smiles": "CCOC(=O)C1(CCOc2ccccc2)CCN(Cc2nc(C(C)C)cs2)CC1", "inhibition": "inactive"}
{"smiles": "Clc1ccc(C2=CC(c3ccc4c(c3)OCO4)n3nc(-c4ccccc4)nc3N2)cc1", "note": "(stereo unspecified)", "inhibition": "-34.2% (inactive)"}
{"smiles": "S=C(Nc1cccc(I)c1)NC1CCCCC1", "inhibition": "93.2% (active)"}
{"smiles": "Cc1nc(C)c(-c2csc(Nc3cccnc3)n2)s1", "inhibition": "35.7% (inactive)"}
{"smiles": "CCCc1nc(C(=O)N2C[C@H]3CC=CC[C@H]3C2)cs1", "inhibition": "58.6% (active)"}
{"smiles": "Cc1nn(CC(C)C)c2sc(C(=O)NCC3CC3)cc12", "inhibition": "3.65% (inactive)"}
{"smiles": "CSc1ncc(CNCCc2cccc(Cl)c2)c(N2CCCC(C)C2)n1", "note": "(stereo unspecified)", "inhibition": "18% (inactive)"}
{"smiles": "O=C(Nc1nc(-c2ccccn2)cs1)c1cccc(N2CCCC2=O)c1", "inhibition": "100% (active)"}
{"smiles": "Cc1ccc2oc(=O)n(CCCOc3ccccc3C)c2c1", "inhibition": "95.8% (active)"}
{"smiles": "Clc1ccc(Cn2nnc3c(SCc4cccnc4)ncnc32)cc1", "inhibition": "43.6% (inactive)"}
{"smiles": "O=c1cc(-c2c(F)c(F)c(F)c(F)c2F)oc2c(F)c(F)c(F)c(F)c12", "inhibition": "100% (active)"}
{"smiles": "Fc1ccc(Nc2ccc3ccccc3n2)cc1Cl", "inhibition": "22.7% (inactive)"}
{"smiles": "CCOC(=O)c1cnc(SCc2ccc(Cl)cc2)nc1N", "inhibition": "89.2% (active)"}
{"smiles": "O=C(Nc1cccc(/C=C/c2ccccn2)c1)C1CCCC1", "inhibition": "97.1% (active)"}
{"smiles": "CC1CCc2c(sc(NC(=O)CN3CCOC(C)C3)c2C#N)C1", "note": "(stereo unspecified)", "inhibition": "30.6% (inactive)"}
{"smiles": "N#Cc1ccc(NCc2cc(Br)ccc2F)cc1", "inhibition": "88.5% (active)"}
{"smiles": "Cc1oc(=O)oc1CN1CCN(c2cc3c(cc2F)c(=O)c(C(=O)O)c2n3C(C)S2)CC1", "note": "(stereo unspecified)", "inhibition": "96.9% (active)"}
{"smiles": "CC1=CC(=NN=c2sc3ccccc3n2C)CC(C)(C)C1", "inhibition": "95% (active)"}
{"smiles": "COc1ccc2c(c1)OCC(C(=O)C(C#N)c1nc3ccccc3o1)C2", "note": "(stereo unspecified)", "inhibition": "99.3% (active)"}
{"smiles": "COc1ccc(C2Oc3ccccc3C3CC(c4ccccc4)=NN32)cc1OC", "note": "(stereo unspecified)", "inhibition": "-33.1% (inactive)"}
{"smiles": "Cc1ccc(OCC2CN(C(=O)COc3ccccc3C)CCO2)cc1", "note": "(stereo unspecified)", "inhibition": "75.9% (active)"}
{"smiles": "CCCc1cc(=O)[nH]c(-n2nc(C)cc2NC(=O)c2ccc(OCC)cc2)n1", "inhibition": "100% (active)"}
{"smiles": "O=C(Nc1nnc(C2CC2)s1)N1CCC(Cc2cccc(F)c2)CC1", "inhibition": "-2.76% (inactive)"}
{"smiles": "O=C(NC12CC3CC(CC(C3)C1)C2)c1cccs1", "inhibition": "98.1% (active)"}
{"smiles": "Cc1cc(C)n(C(C)CNS(=O)(=O)c2ccc(C)c(C)c2)n1", "note": "(stereo unspecified)", "inhibition": "-27.8% (inactive)"}
{"smiles": "CCSc1ncc(CN2CCN(c3nc4ccccc4o3)CC2)cn1", "inhibition": "95.3% (active)"}
{"smiles": "Cn1nnnc1SCc1nc(-c2cccc(C(F)(F)F)c2)no1", "inhibition": "-6.38% (inactive)"}
{"smiles": "O=C(NC(=S)NCCc1ccccc1)C1CCCCC1", "inhibition": "68.9% (active)"}
{"smiles": "CC(NCC1(c2ccccc2)CCCC1)c1nnc(-c2ccccc2)o1", "note": "(stereo unspecified)", "inhibition": "-0.11% (inactive)"}
{"smiles": "CC(C)(C)C(=O)NC(=S)NCc1ccccc1", "inhibition": "87% (active)"}
{"smiles": "CCOc1coc(C(=O)NCCc2ccc(Cl)cc2)cc1=O", "inhibition": "49.6% (inactive)"}
{"smiles": "CCNC(=O)Cc1csc(SCc2ccc(C)cc2)n1", "inhibition": "72.3% (active)"}
{"smiles": "CCOC(=O)c1c(C)[nH]c(C(=O)CSc2ncn[nH]2)c1C", "inhibition": "-1.94% (inactive)"}
{"smiles": "CC(C)Cc1cc(C(=O)N2CCOC(CCCc3ccccc3)C2)n[nH]1", "note": "(stereo unspecified)", "inhibition": "54.1% (active)"}
{"smiles": "CCCCN(CCCC)c1nc(OC)nc(-n2nnc(C(C)=O)c2C)n1", "inhibition": "15% (inactive)"}
{"smiles": "Clc1cccc(Cl)c1OCCOc1cccc2cccnc12", "inhibition": "94.7% (active)"}
{"smiles": "COc1ccccc1/C=C/CN1CCCC(CCC(=O)Nc2cc(Cl)ccc2OC)C1", "note": "(stereo unspecified)", "inhibition": "14.3% (inactive)"}
{"smiles": "CCOC(=O)c1nn(-c2ccc(OCC)cc2)c2nnc(Cc3cccnc3)c(=O)n12", "inhibition": "-11.2% (inactive)"}
{"smiles": "Cc1ccc(OCc2cc(C(=O)N(C)CC3Cc4ccccc4O3)no2)cn1", "note": "(stereo unspecified)", "inhibition": "inactive"}
{"smiles": "CC(C)c1nc2c(c(=O)c3ccccc3n2C)c(=O)n1-c1ccccc1", "inhibition": "-10.5% (inactive)"}
{"smiles": "COc1cc(C)c(CN(C)C(=O)CCl)cc1OC", "inhibition": "-15.9% (inactive)"}
{"smiles": "O=C(Nc1ccc(N2CCc3ccccc32)cc1)C1CCOC1", "note": "(stereo unspecified)", "inhibition": "74.7% (active)"}
{"smiles": "Cc1ccc(O)c(C(=O)N(C)Cc2ccccc2C(F)(F)F)c1", "inhibition": "14.5% (inactive)"}
{"smiles": "CC(=O)Nc1cc(C)nn1-c1nc(C)c(C)c(=O)[nH]1", "inhibition": "101% (active)"}
{"smiles": "c1ccc(N2CCC(=NC3=NCCCCC3)N2)cc1", "inhibition": "4.7% (inactive)"}
{"smiles": "Cc1cc(C)cc(N2C(=O)C3N=NN(c4ccc(Br)c(C)c4)C3C2=O)c1", "note": "(stereo unspecified)", "inhibition": "89% (active)"}
{"smiles": "Cc1cc(C)cc(NC(=O)CSc2nccn(-c3ccc(F)cc3)c2=O)c1", "inhibition": "48.7% (inactive)"}
{"smiles": "CCOc1ccc(NC(=O)C(C)Sc2nc(N)cc(N)n2)cc1", "note": "(stereo unspecified)", "inhibition": "86% (active)"}
{"smiles": "CC(C)c1csc(C2CCN(C(=O)CCc3ccsc3)CC2)n1", "inhibition": "83.6% (active)"}
{"smiles": "O=[N+]([O-])c1ccc(NN=C2CC3CC=CC23)c([N+](=O)[O-])c1", "note": "(stereo unspecified)", "inhibition": "92% (active)"}
{"smiles": "CCC1CCc2sc(C(=O)O)cc2C1", "note": "(stereo unspecified)", "inhibition": "85.9% (active)"}
{"smiles": "N#Cc1ccc(NC(=O)NC2CC2c2c(F)cccc2F)cc1", "note": "(stereo unspecified)", "inhibition": "51.6% (active)"}
{"smiles": "O=C(CSCCO)Nc1ccc(Cl)c(Br)c1", "inhibition": "93.2% (active)"}
{"smiles": "CNC(=O)COc1ccc(-c2ccccc2Cl)cc1", "inhibition": "72.2% (active)"}
{"smiles": "COc1ccccc1OCCCOc1ccc(C)cc1Br", "inhibition": "34.8% (inactive)"}
{"smiles": "CC(NC(=O)c1cccnc1N1CCCCC1)c1ccc(C#N)cc1", "note": "(stereo unspecified)", "inhibition": "4.4% (inactive)"}
{"smiles": "O=C(CSc1ncnc2c1nnn2Cc1ccccc1F)OCc1ccccc1", "inhibition": "-8.15% (inactive)"}
{"smiles": "COc1ccc(C(=O)C=Cc2ccc(Br)cc2F)c(OC)c1", "inhibition": "-5.68% (inactive)"}
{"smiles": "CC(C)c1ccc(-c2noc(CN(C)c3ccccc3)n2)cc1", "inhibition": "63.2% (active)"}
{"smiles": "O=C(O)c1cn(Cc2ccc(F)cc2)nc1OCc1ccc(F)cc1", "inhibition": "47.5% (inactive)"}
{"smiles": "Oc1cccc(-c2cc(C3CCN(Cc4ccc5nonc5c4)C3)ccn2)c1", "note": "(stereo unspecified)", "inhibition": "14.6% (inactive)"}
{"smiles": "COc1ccc(CCC(=O)Nc2cc(C)nn2-c2nc(C)cc(=O)[nH]2)cc1", "inhibition": "101% (active)"}
{"smiles": "CC(CCc1ccccc1)NC(=O)c1cc(Cl)ccn1", "note": "(stereo unspecified)", "inhibition": "43.1% (inactive)"}
{"smiles": "CCCc1cccc(C)c1O", "inhibition": "42.4% (inactive)"}
{"smiles": "CCOc1c(Br)cc(C=CC(=O)c2ccc(OC)cc2)cc1OC", "inhibition": "14.3% (inactive)"}
{"smiles": "O=C(NCCc1ccc(Br)s1)C1CCC1", "inhibition": "-26.3% (inactive)"}
{"smiles": "OCCNc1nc(-c2ccccc2)c2cc(Br)ccc2n1", "inhibition": "3.07% (inactive)"}
{"smiles": "OC[C@@H](O)CN(CCC(F)(F)F)c1nc(-c2ccccn2)nc2c1CCC2", "inhibition": "-1.45% (inactive)"}
{"smiles": "Cc1ccc(NC(=O)c2ncoc2C(C)C)cc1Br", "inhibition": "40.1% (inactive)"}
{"smiles": "S=C(NN=C1CC2CC=CC12)NC1CCCCC1", "note": "(stereo unspecified)", "inhibition": "1.05% (inactive)"}
{"smiles": "Cc1cccc(C)c1Cn1c(C)c(C(=O)NCc2ccc(Cl)c(Cl)c2)sc1=O", "inhibition": "16.1% (inactive)"}
{"smiles": "O=S(=O)(/C=C/c1ccccc1)Nc1ccc(Cl)cc1F", "inhibition": "81.5% (active)"}
{"smiles": "O=c1[nH]c(=S)[nH]c(O)c1N=Nc1ccc(F)cc1", "inhibition": "104% (active)"}
{"smiles": "Fc1ccc(CSCc2csc(-c3ccc(F)cc3)n2)cc1", "inhibition": "38.6% (inactive)"}
{"smiles": "CCCNC(=O)CN1CCc2cc(Br)ccc21", "inhibition": "74.1% (active)"}
{"smiles": "CC(Oc1ccc(C(N)=O)cc1)C(=O)c1ccc(Br)cc1", "note": "(stereo unspecified)", "inhibition": "71.9% (active)"}
{"smiles": "CCN=c1scc(-c2ccc3c(c2)OCCO3)n1N=Cc1cc(C)ccc1C", "inhibition": "87.5% (active)"}
{"smiles": "CNC(=S)Nc1ccc(Oc2ccc(NC(=S)NC)cc2)cc1", "inhibition": "79.6% (active)"}
{"smiles": "O=c1[nH]c(CN2CCN(c3cc(=O)n4ccccc4n3)CC2)nc2ccccc12", "inhibition": "68.5% (active)"}
